Screening data deposited in PubChem by National Center for Advancing Translational Sciences (NCATS).
An excerpt weighted towards active compounds, which were near 6% of everything screened.
Tau FP inhib: blocks human tau fibril formation measured by polarization | P10636 | K18 P301L tau heparin fibrillization, Alexa594 FP, 6 h | Potency, µM (highest dose often 57.7 µM), inactives show at the highest dose activity, negative = inhibition, usual class: inhibitors | hit rate 0.39% among 280,000; note: nearly all actives have a fitted effect of over 55% in size
Target sequence (P10636 561-689 P618L limits assumed): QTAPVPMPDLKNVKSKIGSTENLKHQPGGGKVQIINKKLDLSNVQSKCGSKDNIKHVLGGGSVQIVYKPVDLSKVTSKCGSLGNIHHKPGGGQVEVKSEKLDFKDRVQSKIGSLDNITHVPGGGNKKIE
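Human K18 P301L fragment (15 uM unlabeled plus 0.24 uM Alexa 594-labeled) in 100 mM sodium acetate pH 7 with compound, aggregation induced by 20 uM heparin for 6 hr at 37 C. ThT (30 uM) added for 1 hr, then Alexa 594 FP read.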
Sfp PPTase inh: inhibitors of Bacillus subtilis Sfp phosphopantetheinyl transferase. Q9F4F7. Biochemical Sfp PPTase activity, qHTS. Potency, µM, for inactives: largest response in the series, negative = inhibition, usual class: inhibitors. hit rate 3.5% among 310,000;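 note: the enzyme is Sfp with the accession as filed and its product quenches rhodamine fluorescence; 0% = enzyme reaction without inhibitor and -100% = no enzyme wells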
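Sfp 15 nM + cpd, 15 min RT; start w/ rhodamine-CoA 5 uM, BHQ-2-YbbR 12.5 uM (final); 50 mM Hepes pH 7.6, 10 mM MgCl2, 0.01% NP-40, 0.01% BSA; read 525/598 nm at 0 and 30 min.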
VDR inhibitor: inhibitors of human vitamin D receptor; P11473; VDR-SRC2-3 peptide fluorescence polarization, 2 h; Potency, µM, for inactives: max response, negative = inhibition, hits mostly inhibitors; hit rate 0.93% among 400,000; AID 504847
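Fluorescence polarization assay of small-molecule disruption of VDR binding to coregulator peptide SRC2-3. Compounds and controls pin-transferred, then read after 2 h incubation at ambient room temperature.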
Tau ThT inhib: tau fibrillization inhibition (ThT binding). P10636. recombinant tau K18 P301L, heparin-induced fibrillization, ThT fluorescence. Potency, µM (titrated, usually from 57.4 µM), inactives show at the highest dose activity, negative = inhibition, actives largely listed as inhibitors. hit rate 2.1% among 270,000. AID 1460; note: nearly all actives have a fitted effect of over 55% in size
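Aggregation was driven by heparin (20 uM final) acting on recombinant tau […] bearing P301L in 100 mM sodium acetate pH 7; fibrils were detected with Thioflavin T.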
PLK1 PBD inh: PLK1 (human) polo-box domain binding inhibition | Plk1 PBD binding of FITC phosphopeptide, fluorescence polarization | hit rate 2.8% among 360,000 | P53350 | Potency, µM, without a hit: max response, negative = inhibition, hits mostly inhibitors | AID 720504; note: series mostly up to about 57 µM; nearly all actives have a fitted effect of over 65% in size
Target sequence (P53350 whole entry, looked up, the tested form may be a part): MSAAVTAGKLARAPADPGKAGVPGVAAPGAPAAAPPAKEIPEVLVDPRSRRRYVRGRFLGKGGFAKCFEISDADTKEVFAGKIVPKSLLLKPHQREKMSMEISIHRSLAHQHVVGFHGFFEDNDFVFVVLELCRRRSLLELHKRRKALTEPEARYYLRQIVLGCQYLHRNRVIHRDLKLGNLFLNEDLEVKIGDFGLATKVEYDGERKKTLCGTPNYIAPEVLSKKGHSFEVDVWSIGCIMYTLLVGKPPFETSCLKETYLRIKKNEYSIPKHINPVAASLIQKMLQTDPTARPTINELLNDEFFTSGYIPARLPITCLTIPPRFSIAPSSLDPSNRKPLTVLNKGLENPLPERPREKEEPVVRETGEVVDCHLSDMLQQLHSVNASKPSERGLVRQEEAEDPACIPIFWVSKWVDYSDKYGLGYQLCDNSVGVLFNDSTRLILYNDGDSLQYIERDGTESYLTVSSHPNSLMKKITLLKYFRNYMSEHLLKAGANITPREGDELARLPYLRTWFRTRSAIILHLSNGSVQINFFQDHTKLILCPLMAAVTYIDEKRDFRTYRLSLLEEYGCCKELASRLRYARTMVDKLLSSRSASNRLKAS
Tau fluor counter: counter-screen for tau fibril formation inhibitors. hit rate 0.93% among 280,000. tau K18 P301L (four-repeat tau fragment) Alexa594 fluorescence, heparin fibrillization. Potency, µM (doses to about 57.7 µM), for the others: top-dose activity change, negative = decrease; note: nearly all actives have a fitted effect of over 55% in size
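Human K18 P301L tau (15 uM unlabeled plus 0.24 uM Alexa 594-labeled, final) in 100 mM sodium acetate pH 7 was mixed with compound and 20 uM heparin and incubated 6 hr at 37 C.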
* marks the source's active call; other numbers are inactive results; ! = repeats disagree; [ ] = another dose, or the depositor's remark. Calls come from the whole dose curve; as a rule, active = well fitted curve in the direction sought with a large enough effect; inconclusive = small, poorly fitted or top-dose-only effect, or another doubt; inactive = no such curve, though single readings can be large; an effect the other way counts as inactive or inconclusive. Unless noted, % is set by controls: 0 for no effect and ±100 for the full control effect; potency is the fitted concentration of half-maximal effect.

Results for CNC(=O)Oc1cccc2ccccc12 ?
Tau FP inhib: -4%; Sfp PPTase inh: 1%; VDR inhibitor: 14µM*!; Tau ThT inhib: -6%; PLK1 PBD inh: -13%; Tau fluor counter: -9%

How did Cc1c(N=Cc2c(O)n(CCc3ccc(F)cc3)c(=O)[nH]c2=O)c(=O)n(-c2ccccc2)n1C do in these assays?
Tau FP inhib: -2%; Sfp PPTase inh: 11%; VDR inhibitor: -18%; Tau ThT inhib: -15%; PLK1 PBD inh: 0%; Tau fluor counter: -11%

What do the screens show for `CCCCC/C=C\C/C=C\C/C=C\C/C=C\CCCC(=O)Nc1ccc(O)cc1`?
Tau FP inhib: inconclusive; Sfp PPTase inh: 33%; VDR inhibitor: -1%; Tau ThT inhib: inconclusive; Tau fluor counter: 14µM*[quencher]

How did COc1ccc(NC2=NCC(C)S2)cc1 (stereo not drawn) do in these assays?
Tau FP inhib: -4%; Sfp PPTase inh: 14%; VDR inhibitor: -1%; Tau ThT inhib: -7%; PLK1 PBD inh: -19%; Tau fluor counter: -7%

Results for CC1([N+](=O)[O-])COP(=O)(Nc2ccc(Cl)cc2)OC1 (stereo not drawn) ?
VDR inhibitor: 89µM*; PLK1 PBD inh: -3%

Results for COc1ccc(N2C(=O)/C(=C/c3cc(C)n(-c4ccc(C)cn4)c3C)C(=O)NC2=S)c(OC)c1 ?
Tau FP inhib: -5%; Sfp PPTase inh: 35µM*; VDR inhibitor: -10%; Tau ThT inhib: inconclusive; PLK1 PBD inh: 30µM*; Tau fluor counter: -10%

Results for Cc1cc(/C=C2\C(=O)NC(=O)N(c3ccc(Cl)cc3)C2=O)c(C)n1-c1sc2c(c1C#N)CCCC2 ?
Tau FP inhib: -10%; Sfp PPTase inh: 32µM*; VDR inhibitor: inconclusive; Tau ThT inhib: inconclusive; PLK1 PBD inh: 1.2µM*; Tau fluor counter: -14%

Results for CCN1C[C@]2(COC)CC[C@H](O)[C@@]34[C@@H]5C[C@H]6[C@@H](OC)[C@H]5[C@](O)(C[C@@H]6OC)[C@@](O)([C@@H](OC)[C@H]23)[C@@H]14 ?
Sfp PPTase inh: 20%; VDR inhibitor: -3%

How did CCCCNC(=O)Oc1c(Br)cc2sc(=O)oc2c1Br do in these assays?
Tau FP inhib: inconclusive; Sfp PPTase inh: 11µM*; Tau fluor counter: inconclusive

Results for c1csc(CN2CCC3(CCNCC3)CC2)n1 ?
Sfp PPTase inh: -6%; VDR inhibitor: 0%

How did Cc1c(CCC(=O)N2CCCCC2)c(=O)oc2cc3occ(C(C)(C)C)c3cc12 do in these assays?
Tau FP inhib: 14%; VDR inhibitor: 1%; Tau ThT inhib: inconclusive; Tau fluor counter: -8%

What do the screens show for `CCCCC/C=C\C/C=C\CCCCCCCCCC(=O)NCCO`?
Tau FP inhib: -6%; Sfp PPTase inh: -2%; VDR inhibitor: -13%; Tau ThT inhib: -8%; Tau fluor counter: -10%

How did CCON=O do in these assays?
Sfp PPTase inh: -2%; VDR inhibitor: 0%

What do the screens show for `Oc1c(Br)c(Br)c(Br)c(Br)c1Br`?
VDR inhibitor: inconclusive; PLK1 PBD inh: 27µM*

Results for Cc1ccc(-n2sc3ccccc3c2=O)cc1 ?
Tau FP inhib: inconclusive; Sfp PPTase inh: 1.3µM*; VDR inhibitor: 3.2µM*; Tau ThT inhib: 32µM*; PLK1 PBD inh: 0.95µM*; Tau fluor counter: -21%

What do the screens show for `CCCCC/C=C\C/C=C\C/C=C\C/C=C\CCCC(=O)NCc1ccoc1`?
Tau FP inhib: inconclusive; Sfp PPTase inh: 22µM*; VDR inhibitor: 22µM*; Tau ThT inhib: 22µM*; Tau fluor counter: -12%

How did COC(=O)c1cc(NC(=O)Cn2nc(-c3ccccc3)c3c(c2=O)CCCC3)cc(C(=O)OC)c1 do in these assays?
Tau FP inhib: inconclusive; VDR inhibitor: 0%; Tau ThT inhib: 1%; Tau fluor counter: -26%

Results for O=C1NC(=O)C(=Cc2ccc(-c3ccc(F)cc3O)o2)C(=O)N1 ?
Sfp PPTase inh: 50µM*; VDR inhibitor: 28µM*; PLK1 PBD inh: 1.2µM*

How did O=C(Cc1cc(=O)[nH][nH]1)N/N=C/c1cccc2ccccc12 do in these assays?
Tau FP inhib: inconclusive; Sfp PPTase inh: -4%; VDR inhibitor: 12%; Tau ThT inhib: 3.2µM*; PLK1 PBD inh: -14%; Tau fluor counter: inconclusive

What do the screens show for `COc1cc(C(=O)O)cc(OC)c1OC`?
VDR inhibitor: -9%; PLK1 PBD inh: -1%

What do the screens show for `O=c1c2ccccc2sn1-c1ccc(Cl)cc1`?
PLK1 PBD inh: 3µM*

How did Cn1c(=O)n(C)c2cc(CNCCc3ccc(F)cc3)ccc21 do in these assays?
Tau FP inhib: 0%; VDR inhibitor: 16%; Tau ThT inhib: 2%; Tau fluor counter: 2%

How did CCOc1cc(C=C2C(=O)NC(=O)NC2=O)ccc1OS(=O)(=O)c1ccccc1 do in these assays?
Tau FP inhib: 5%; Sfp PPTase inh: 50µM*; VDR inhibitor: 79µM*; Tau ThT inhib: inconclusive; PLK1 PBD inh: 3.4µM*; Tau fluor counter: -7%

Results for Fc1cccc(CCNCc2ccccn2)c1 ?
Tau FP inhib: -6%; Sfp PPTase inh: 56µM*; VDR inhibitor: -2%; Tau ThT inhib: -9%; PLK1 PBD inh: -6%; Tau fluor counter: -3%

How did Cc1ccc(-c2csc(NC(CO)c3nc4ccccc4n3CCOCCO)n2)cc1 (stereo not drawn) do in these assays?
VDR inhibitor: -12%; PLK1 PBD inh: 21µM*

What do the screens show for `O=C1CC=C2C3CC4N(CCC45c4ccccc4N1C25)CC3=CCO` (stereo not drawn)?
VDR inhibitor: 3%; PLK1 PBD inh: 2%
